This test has as its target Ubiquitin carboxyl-terminal hydrolase 1 (Homo sapiens) (UniProt O94782). As to the kind of experiment: Inhibitors of USP1/UAF1: Hit Validation in Primary Assay. To be noted: Ub-Rhodamine cleavage, fluorescence kinetic read. An excerpt: Deubiquitinating enzymes (DUBs) are a class of enzymes that can cleave isopeptide bond formed between the C-terminal carboxylate of ubiquitin and a lysine side-chain amino group on the target protein. Among them, ubiquitin specific proteases (USPs) constitute the largest DUB family. Human USPs are emerging as promising targets for pharmacological intervention because of their connection to a number of human diseases, including prostate, colon and breast cancer (1, 2), pediatric acute lymphoblastic leukemia (3), and familial cylindromatosis (4). The advantage of inhibiting USPs lies in the potential specificity of therapeutic intervention that can lead to better efficacy and reduce nonspecific side effects. […] This miniaturized assay has a fluorescent read-out and is used to screen the NIH Molecular Libraries Small Molecule Repository (MLSMR) in order to identify a small molecule that inhibits USP1. […]
3 microliters of reagents (buffer in columns 3 and 4 as negative control and 1nM USP1/UAF1 complex in columns 1, 2, and 5-48) are dispensed into Greiner black solid bottom 1536-well assay plates. […] The plates are immediately centrifuged at 1000 rpm for 15 seconds, and subsequently transferred to a ViewLux high-throughput CCD imager (PerkinElmer) wherein kinetic measurements of fluorescence are acquired using 480 nm excitation/540 nm emission filter set (6 reads every 60 seconds, see Table 1). […]

Drawing on PubChem BioAssay AID540327 (National Center for Advancing Translational Sciences (NCATS), 2011), this text covers Potency for one compound.

Where “and” joins values, the source holds several entries; their conditions need not be identical. Equal values may be shown once. The list shows a part of the results. Results filed as inconclusive are left out. Calls of active or inactive are those of the source. The call rests on the fitted dose curve; in most records, active means well fitted inhibition curve with a large enough effect; inconclusive means small, poorly fitted or top-dose-only effect; inactive means flat fitted curve, though single readings scatter.

Ubiquitin carboxyl-terminal hydrolase 1 (Homo sapiens), sequence (O94782 whole entry, looked up): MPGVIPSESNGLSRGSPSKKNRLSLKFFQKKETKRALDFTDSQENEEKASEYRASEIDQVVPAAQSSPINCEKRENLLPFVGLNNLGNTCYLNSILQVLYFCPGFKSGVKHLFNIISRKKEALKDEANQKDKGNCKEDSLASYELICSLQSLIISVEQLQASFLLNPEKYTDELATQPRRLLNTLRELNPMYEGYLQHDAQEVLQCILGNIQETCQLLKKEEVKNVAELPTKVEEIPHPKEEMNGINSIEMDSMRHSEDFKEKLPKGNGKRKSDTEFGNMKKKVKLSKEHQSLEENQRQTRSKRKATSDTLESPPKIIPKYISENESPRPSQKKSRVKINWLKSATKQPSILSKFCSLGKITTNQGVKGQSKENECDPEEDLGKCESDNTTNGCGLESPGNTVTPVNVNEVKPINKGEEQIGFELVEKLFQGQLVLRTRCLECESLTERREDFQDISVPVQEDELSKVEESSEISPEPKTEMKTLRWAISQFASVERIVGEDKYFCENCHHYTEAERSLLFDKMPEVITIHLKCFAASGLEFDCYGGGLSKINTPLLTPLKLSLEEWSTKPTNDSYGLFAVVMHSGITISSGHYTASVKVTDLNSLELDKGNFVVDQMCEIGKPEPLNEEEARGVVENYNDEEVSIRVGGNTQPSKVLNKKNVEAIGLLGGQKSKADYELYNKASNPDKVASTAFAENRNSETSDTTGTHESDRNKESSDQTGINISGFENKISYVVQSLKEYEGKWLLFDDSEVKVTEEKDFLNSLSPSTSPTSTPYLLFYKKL

Consider `CC(C)c1ccc2c(c1)c(SC(C)(C)C)c(CC(C)(C)C(=O)O)n2Cc1ccc(Cl)cc1`, for which the Potency is 66.3 µM (active) and 41.8 µM (active).
